Experimental data published in PubChem BioAssay (NCI).
About 83,000 compounds went through this panel and 20% of them were active in at least one assay; those are over-represented in the sample as a whole.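 How to read the values: 0–100, growth inhibition (40 = 60% inhibited); 0, no net growth; -100 to 0, cell death (-40 = 40% of starting cells died; -100 = all dead).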 Activity calls are given as the source filed them. Rule for the calls: active = growth percent below 10; inactive = the rest.

Columns and labels:
Assay in all cases: NCI-60 one-dose screen, 48 h (100 = growth as untreated, 0 = no growth, -100 = all killed)
Conditions in all cases: 10 µM unless noted
[1] = tested on: SR leukemia
[2] = tested on: RPMI-8226 leukemia
[3] = tested on: OVCAR-8 ovarian
[4] = tested on: OVCAR-5 ovarian
[5] = tested on: OVCAR-4 ovarian
[6] = tested on: SK-OV-3 ovarian
[7] = tested on: IGROV1 ovarian
[8] = tested on: OVCAR-3 ovarian
[9] = tested on: HS 578T breast
[10] = tested on: NCI/ADR-RES ovarian
[11] = tested on: T-47D breast
[12] = tested on: BT-549 breast
[13] = tested on: MDA-MB-435 melanoma
[14] = tested on: SW-620 colon
[15] = tested on: MCF7 breast
[16] = tested on: HCT-116 colon
[17] = tested on: HCC-2998 colon
[18] = tested on: KM12 colon
[19] = tested on: MDA-MB-468 breast

Measured: growth

Cc1ccc2nc(COc3ccc(C(=O)NNC(=O)Nc4ccc(Cl)c(C(F)(F)F)c4)cc3)[nH]c2c1
inactive: [1] 16.8% | [2] 59.5% | [3] 10.7% | [4] 66.9% | [5] 74% | [6] 70.9% | [7] 52.2% | [8] 28.9% | [9] 39.7% | [10] 95.8% | [14] 43.4% | [15] 53.4% | [17] 70.1% | [18] 24.9%
active: [11] -24.8% | [12] -2.01% | [13] 8.76% | [16] 4.51% | [19] -56.9%

O=C1Nc2ccccc2/C1=C/C(=O)c1cc2ccccc2oc1=O
inactive: [1] 56.8% | [2] 95.9% | [3] 109% | [4] 112% | [5] 104% | [6] 91.9% | [7] 98.3% | [8] 55.9% | [9] 105% | [10] 107% | [11] 83.2% | [12] 111% | [13] 110% | [15] 53.3% | [16] 66% | [17] 140% | [18] 95.9% | [19] 54.4%
active: [14] 2.06%

COc1ccc(NC2=C(I)C(=O)C(C)=C(C)C2=O)cc1
active: [2] 2.98% | [3] -19.2% | [5] -84.6% | [8] -17.1% | [10] -20% | [11] -21.1% | [13] -72.4% | [15] -8.31% | [16] -3.05% | [19] -42.3%
inactive: [1] 12.3% | [4] 53.9% | [6] 91.8% | [7] 15.3% | [9] 85.6% | [12] 81.4% | [14] 62.1% | [17] 118% | [18] 19.1%

N#Cc1c(-c2ccc(F)cc2)nc(SCc2ccccc2)nc1N1CCNCC1
active: [1] -10.3% | [2] -58% | [3] -77.5% | [4] -96.3% | [5] -75% | [6] -67.9% | [7] -95.6% | [8] -61.3% | [9] -45.6% | [10] -51.1% | [11] -75.9% | [12] -97.4% | [13] -83.6% | [14] -78.7% | [15] -84.7% | [16] -96.9% | [17] -64.6% | [18] -84.3% | [19] -64.3%

O=C(Nc1nc2ccc([N+](=O)[O-])cc2s1)Nc1ccccc1F
inactive: [1] 15.1% | [3] 15.1% | [4] 15.5% | [5] 16.6% | [7] 21.7% | [8] 24.6% | [13] 12.7% | [14] 16.6% | [17] 23.8% | [18] 13.6%
active: [2] -19.2% | [6] -14.2% | [9] 0.171% | [10] 7.3% | [11] -5.6% | [12] -13.8% | [15] -0.503% | [16] 3.1% | [19] -15.4%

O=C(Cn1c(/C=C/c2ccc([N+](=O)[O-])cc2)nc2ccccc2c1=O)Nc1ccccc1
inactive: [1] 88.1% | [2] 93.8% | [3] 65.8% | [4] 80% | [5] 56.8% | [6] 71.9% | [7] 74.6% | [8] 81.4% | [9] 54.2% | [10] 54% | [11] 79.9% | [12] 63.1% | [13] 91% | [14] 83.6% | [15] 78.5% | [16] 61.2% | [17] 79.8% | [18] 77.3% | [19] 45.4%

COc1ccc(-c2cc(-c3ccccc3)c(C#N)c(=O)[nH]2)cc1S(N)(=O)=O
inactive: [1] 100% | [2] 100% | [3] 113% | [4] 99.3% | [5] 102% | [6] 99.4% | [7] 126% | [8] 109% | [9] 109% | [10] 105% | [11] 102% | [12] 89.5% | [13] 102% | [14] 102% | [15] 103% | [16] 103% | [17] 122% | [18] 103% | [19] 102%

Cc1ccc2nc(NC(=O)Nc3cccc(Cl)c3)sc2c1
inactive: [1] 89.9% | [2] 96.7% | [3] 107% | [4] 118% | [5] 99.5% | [6] 102% | [7] 98.4% | [8] 123% | [9] 116% | [10] 93.9% | [11] 98.5% | [12] 121% | [13] 105% | [14] 106% | [15] 66.8% | [16] 94.7% | [17] 122% | [18] 98.6% | [19] 93.8%

C/C(=N/O)c1ccc(NC(=O)CSc2nnc(-c3ccc(-c4nc5ccc(Cl)cc5[nH]4)cc3)o2)cc1
inactive: [1] 12.3% | [2] 18.2% | [4] 55.3% | [5] 14.5% | [6] 39.6% | [7] 34.5% | [10] 88.9% | [11] 11.8% | [12] 14.2% | [17] 71.2% | [19] 64.9%
active: [3] -31.7% | [8] -5.29% | [9] -13.3% | [13] -32.9% | [14] -54.9% | [15] 3.95% | [16] 4.71% | [18] 2.42%

CCOc1ccccc1[C@H]1C(C(=O)c2ccc(Cl)cc2)C2(N[C@@H]1c1ccccc1)C(=O)Nc1ccccc12 (some centres undefined)
active: [1] -38% | [9] 6.17% | [10] -40.6% | [12] -35% | [13] -28.3% | [15] -9.52% | [16] 3.88% | [17] 6.07% | [19] -31.1%
inactive: [2] 10.9% | [3] 28% | [4] 14.5% | [5] 17.7% | [6] 26% | [7] 17.9% | [8] 25.5% | [11] 10% | [14] 21% | [18] 12.4%

O=C(Nc1ccc(Br)cc1)Nc1ccc(-c2ccc3c(c2)NC(=O)/C3=C\c2ccc[nH]2)cc1
active: [15] 8.33% | [18] -22.6% | [19] -5%
inactive: [1] 18.4% | [2] 32.2% | [3] 35.4% | [4] 55.3% | [5] 33.9% | [6] 77.1% | [7] 46.9% | [8] 12.3% | [9] 56% | [10] 25.7% | [11] 12.1% | [12] 17.2% | [13] 39.7% | [14] 21% | [16] 35% | [17] 38.8%

Cc1ccc(C(=O)C[n+]2cccc3c4ccccc4ccc32)cc1
inactive: [3] 22.5% | [4] 31.3% | [5] 21.1% | [6] 33.9% | [7] 30.9% | [8] 30.3% | [9] 27.6% | [10] 80.9% | [11] 43.8% | [12] 20.8% | [13] 13.5% | [14] 19.5% | [15] 11.8% | [16] 11.8% | [17] 17.4% | [18] 25.7%
active: [1] 2.32% | [2] 4.63% | [19] -10.3%

CN(C)c1nc(NCCNS(=O)(=O)c2ccc(C(=O)/C=C/c3ccccc3)cc2)nc(N2CCOCC2)n1
inactive: [3] 83.4% | [4] 93.6% | [5] 88.3% | [6] 97.7% | [7] 80.5% | [8] 111% | [9] 76.1% | [10] 82.4% | [11] 73.1% | [12] 94.3% | [13] 83.3% | [17] 89.4% | [19] 52.1%
active: [1] -42.7% | [2] 0.0245% | [14] -11.3% | [15] -4.51% | [16] -28.5% | [18] -11.1%

COc1cc(C2CC(c3ccc(C(F)(F)F)cc3)=Nc3c(N)nc(N)nc3N2)ccc1Oc1nc(Nc2ccc(F)cc2)nc(N(C)C)n1 (centres undefined)
active: [1] -25.2% | [15] 3.18% | [16] -16.4% | [17] -17.8% | [19] -8.26%
inactive: [2] 24.3% | [3] 46.9% | [4] 89.1% | [5] 37.1% | [6] 90.8% | [7] 39.8% | [8] 76.1% | [9] 48.9% | [10] 37% | [11] 57.8% | [12] 70.3% | [13] 59.7% | [14] 53.2% | [18] 32.6%

CCOc1ccccc1[C@H]1C(C(=O)c2ccc(Cl)cc2)C2(N[C@@H]1c1ccccc1)C(=O)Nc1ccc(Cl)cc12 (some centres undefined)
active: [1] -28.3% | [12] 9.4% | [15] 5.27% | [19] 4.39%
inactive: [2] 21.1% | [3] 45% | [4] 46.2% | [5] 22.5% | [6] 42.8% | [7] 22.2% | [8] 27% | [9] 49% | [10] 12.6% | [11] 19.9% | [13] 24.1% | [14] 38.1% | [16] 11.1% | [17] 20.4% | [18] 24.2%

Cn1cc(-c2cc(N)n3nc(-c4c[nH]c5ccc(Cl)cc45)cc3n2)c2cc(Br)cnc21
active: [1] -40.9% | [2] -43.6% | [3] -60.1% | [4] -61.2% | [5] -54% | [7] -49.3% | [8] -81% | [9] -16.2% | [10] -54.7% | [11] -50% | [12] -16.1% | [13] -80.8% | [14] -79.1% | [15] -59.8% | [16] -74.3% | [17] -99% | [18] -68.8% | [19] -93.6%
inactive: [6] 65.1%
